Source: PubChem BioAssay (NCI)
About 83,000 compounds went through this panel and 20% of them were active in at least one assay; those are over-represented in the sample as a whole.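 The test compound was applied at a single concentration to cells in 96-well plates for 48 hours, and percent growth was recorded.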 Unmarked numbers belong to inactive results. Calls of active or inactive are those of the source. How the source made its calls: active means growth percent below 10; inactive means the rest.

Columns and labels:
Experiment in all cases: NCI-60 one-dose screen, 48 h (100 = growth as untreated, 0 = no growth, -100 = all killed)
SR leukemia = conditions: 10 µM unless noted
RPMI-8226 leukemia = conditions: 10 µM unless noted
OVCAR-8 ovarian = conditions: 10 µM unless noted
OVCAR-5 ovarian = conditions: 10 µM unless noted
OVCAR-4 ovarian = conditions: 10 µM unless noted
SK-OV-3 ovarian = conditions: 10 µM unless noted
IGROV1 ovarian = conditions: 10 µM unless noted
OVCAR-3 ovarian = conditions: 10 µM unless noted
HS 578T breast = conditions: 10 µM
NCI/ADR-RES ovarian = conditions: 10 µM unless noted
T-47D breast = conditions: 10 µM unless noted
MDA-MB-435 melanoma = conditions: 10 µM unless noted
SW-620 colon = conditions: 10 µM unless noted
MCF7 breast = conditions: 10 µM unless noted
HCC-2998 colon = conditions: 10 µM
KM12 colon = conditions: 10 µM unless noted
HCT-116 colon = conditions: 10 µM unless noted
BT-549 breast = conditions: 10 µM unless noted

Row | Compound | growth (SR leukemia) | growth (RPMI-8226 leukemia) | growth (OVCAR-8 ovarian) | growth (OVCAR-5 ovarian) | growth (OVCAR-4 ovarian) | growth (SK-OV-3 ovarian) | growth (IGROV1 ovarian) | growth (OVCAR-3 ovarian) | growth (HS 578T breast) | growth (NCI/ADR-RES ovarian) | growth (T-47D breast) | growth (MDA-MB-435 melanoma) | growth (SW-620 colon) | growth (MCF7 breast) | growth (HCC-2998 colon) | growth (KM12 colon) | growth (HCT-116 colon) | growth (BT-549 breast)
1 | CCC1(/C=N/NC(N)=S)NC(=O)NC1=O (stereo not given) | 91.1% | 103% | 98.1% | 109% | 109% | 83.9% | 113% | 119% | 104% | 111% | 104% | 105% | 114% | 97.7% | 115% | 113% | – | –
2 | Ic1ccccc1-c1ccccc1 | 102% | 103% | 110% | 114% | 109% | 111% | 117% | 111% | 102% | 110% | 107% | 121% | 102% | 103% | 114% | 109% | 111% | –
3 | CCCCn1c(C)nc2cc(Nc3nc(N4CCCCC4)nc4nc[nH]c34)ccc21 | 31.2% | 40.3% | 30.1% | 50.1% | 19% | 66.5% | 30.8% | 37.7% | 43.8% | 35% | – | 37.4% | 79% | 32.5% | 66.2% | 38.1% | 48.8% | 18%
4 | CCOC(=O)C1=C(C)N=C2Sc3cc(OC(F)(F)F)ccc3N2[C@H]1c1ccccn1 | 26.2% | 33.6% | 38% | 65% | 28.3% | 39.9% | 39.8% | 51.5% | 63.5% | 38.2% | – | 51.1% | 23.6% | 41.3% | 69.4% | 32.3% | 24.2% | 59.4%
5 | COc1ccc2c(CCCCC(c3ccccc3)c3ccccc3)c3[n+](cc2c1OC)CCc1cc2c(cc1-3)OCO2 | -35.8% (active) | -33% (active) | -54.8% (active) | -13.4% (active) | -80.2% (active) | -9.34% (active) | -52.1% (active) | -89.6% (active) | -20.1% (active) | 68.5% | – | -91.8% (active) | -76.9% (active) | -40.6% (active) | -95.7% (active) | -71.5% (active) | -52.8% (active) | -74.2% (active)
6 | Cc1ccc(N=C2CSc3nnc(-c4csc5c4CCCC5)n3N2)cc1 | 32.2% | 24.7% | 35.1% | 54.4% | 62.1% | 27.6% | 53.3% | -21.4% (active) | 38.8% | 1.16% (active) | 48.2% | -25.1% (active) | 29.9% | 21.4% | 30.3% | 24% | 13.9% | –
7 | COc1ccc(Cc2cc(-c3ccccc3C)n[nH]c2=O)cc1 | 103% | 39.9% | 99.9% | 101% | 92.5% | 102% | 53.7% | 96.4% | 90.9% | 105% | 94.4% | 117% | 103% | 95.4% | 110% | 97.9% | 98% | –
8 | Cc1cc2c(-c3nc4ccccn4c3Nc3cccc4ccccc34)c(O)c(O)cc2c(O)c1-c1c(C)cc2c(-c3nc4ccccn4c3Nc3cccc4ccccc34)c(O)c(O)cc2c1O | 27.5% | 14.5% | 39.8% | 66.8% | 56% | 24.2% | 47.8% | 68.3% | 39.7% | 81.6% | – | 21.6% | 23.9% | 14.7% | 41.8% | 20.1% | – | –
9 | C=CCCCC(=O)CCC(=O)OCC1O[C@@H](O[C@@H]2C(O)[C@@H](OC(C)=O)C(C)O[C@H]2O[C@H](CC=C)CCCCC)C(O)[C@@H](OC(=O)/C(C)=C/C)[C@@H]1OC(=O)/C=C/c1ccccc1 (stereo not given in full) | -12.4% (active) | -1.27% (active) | 42.1% | 53.5% | 42.4% | 40.6% | 35.1% | 26% | 35.9% | 49.2% | – | 9.15% (active) | 30.6% | 17.6% | 44.1% | 22.3% | 13.7% | 16.7%
